We go through 51 compounds from PubChem BioAssay AID686979 (National Center for Advancing Translational Sciences (NCATS), 2013).

Each structure is given as a SMILES string. Out of some 420,000 compounds screened, about 50,000 (12%) were called active. Another 26% or so got no clear call; they are omitted. The full list was thinned out, with actives kept by preference. A number with no mark means an inactive call. The call rests on the fitted dose curve; in most records, active means well fitted inhibition curve with a large enough effect; inconclusive means small, poorly fitted or top-dose-only effect; inactive means flat fitted curve, though single readings scatter.
On the % scale 0 is the no-effect control and ±100 the full control effect; potency means the concentration at half of the fitted maximal effect.

This assay can be described thus: qHTS for Inhibitors of human tyrosyl-DNA phosphodiesterase 1 (TDP1): qHTS in cells in presence of CPT. Further: nearly all actives have a fitted effect of over 55% in size. Particulars: chicken DT40 Tdp1-/-;hTDP1 cells + 20 nM CPT, ATP luminescence, 48 h; series mostly up to 46.2 µM; activity change, negative = growth inhibition: at the top concentration. A digest of the protocol:
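Cell growth measured by CellTiter-Glo luminescence after a minimum 48 h, 37 C compound exposure with 20 nM CPT in Tdp1-knockout DT40 cells stably expressing hTDP1, seeded 400/well; qHTS titration format.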
As to `COC(=O)C1=C(C)NC(=O)CC1c1ccccc1OC` (stereo unspecified), the “activity change, negative = growth inhibition” value is 2.8%.
The same measure, in the same setting: in the case of `Cc1noc(C)c1C(=O)N1CCOCC1` it was -8.25%; in that of `CCOc1ccc(S(=O)(=O)N(CC(=O)NCCSCc2ccc(C)cc2)c2ccccc2)cc1`, -7.56%; in that of `COc1ccc(-c2nnc3n2CCCCC3)cc1`, 8.16%.
Turning to `Fc1ccc(Nc2nnns2)cc1`, the “activity change, negative = growth inhibition” value was -18.8%.
With `CSC1=N/C(=C\C=C\c2cccs2)C(=O)S1`, the Potency is 14.6 µM (active).
As to `Cc1ccc(NC(=O)c2sc3nc(N)c(C#N)cc3c2N)cc1`, the “activity change, negative = growth inhibition” value was -7.66%.
In the case of `COc1ccc(N=Nc2c(-c3ccc(OC)cc3)[nH]oc2=O)cc1`, the “activity change, negative = growth inhibition” value is -11.3%.
Regarding `COC(=O)C(=Nc1ccccc1)/C(C(=O)C(=O)N(C)c1ccccc1)=C(\O)c1ccc(Cl)cc1`, the “activity change, negative = growth inhibition” value was 7.92%.
`CCCN1C(=O)C(O)(CC(=O)c2ccc(CC)cc2)c2cc(Br)ccc21` (stereo unspecified): the Potency was 7.31 µM (active).
As to `Clc1ccc(C[n+]2cc(-c3ccccc3)n3c2CCC3)cc1`, the Potency was 2.91 µM (active).
As for `CCCN(CCC)CCCNC(=O)Cn1cc2c(n1)-c1c(oc(C(=O)N3CCCC3)c1C)CC2`, the “activity change, negative = growth inhibition” value is -4.28%.
With `Cc1ccc2[nH]c(=O)c(CN(C)S(=O)(=O)c3cccc4nonc34)cc2c1`, the “activity change, negative = growth inhibition” value was 0.922%.
The same measure, in the same setting: as for `Cc1cc(/C=C(/C#N)C(=O)Nc2ccc(Cl)cc2)c(C)n1-c1cccnc1`, the figure is -22%.
On the same count and under the same terms, in the case of `COc1ccccc1C1CCN(c2ccc([N+](=O)[O-])cn2)CC1` it was -0.392%; in that of `COc1ccc(C(=O)NC2CCN(C(=S)NCCc3ccccc3)CC2)cc1`, -9.89%; in that of `COc1ccccc1CN1CC(C(=O)NCCc2cn[nH]c2)CCC1=O` (stereo unspecified), 15.3%.
On the same count and under the same terms, as for `Cc1ccc(NC(=O)Cn2nnc(C(=O)NCc3ccco3)c2N)c(C)c1`, the figure is -3.92%.
For the compound `CCN1C(=O)c2ccccc2Sc2ccc(NC(=O)Cc3ccc(OC)cc3)cc21`, the “activity change, negative = growth inhibition” value is -3.35%.
With `CCOc1ccc(C(=O)N2CCN(CCc3ccccn3)CC2)cc1`, the “activity change, negative = growth inhibition” value was -1.49%.
Still for that read-out and setting: in the case of `CN(C)C(=O)c1cccn(Cc2cccc(C(F)(F)F)c2)c1=O` it was -13.1%; in that of `COc1ccc(C(=O)Nc2ncc3c(n2)-c2ccccc2CC3)cc1`, -21.1%; in that of `Cc1cc(N/N=C/c2ccccc2F)c2ccccc2n1`, 1.17%.
With `Cc1n[nH]c(=O)n1-c1ccc(C(C)C)cc1`, the “activity change, negative = growth inhibition” value was 8.79%.
With `NC(c1csc(NC(=O)Nc2cccc(C(F)(F)F)c2)n1)C1CCCCC1` (stereo unspecified), the Potency was 20.6 µM (active).
With `CC(NC(=S)Nc1ccc(OC(F)F)cc1)c1ccc(F)cc1` (stereo unspecified), the Potency is 14.6 µM (active).
Still for that read-out and setting: in the case of `O=C(CN1CCOc2ccccc21)N1CCC(Cc2ccccc2)CC1` it was 13 µM (active).
With `O=C(COc1ccc(Cl)cc1)NC(=S)Nc1ccccc1N1CCOCC1`, the “activity change, negative = growth inhibition” value was 8.34%.
Regarding `C=CCn1c(=S)[nH]c2nc3c(cc2c1=O)COC(C)(C)C3`, the “activity change, negative = growth inhibition” value is -8.44%.
Take `CC(C)C(=O)Nc1ccc2c3c(cccc13)CC2`: the “activity change, negative = growth inhibition” value was -12.5%.
Same read-out and setting: in the case of `CC(OC(=O)c1ccc(NC(=O)CC#N)cc1)C(=O)Nc1ccc(S(=O)(=O)N2CCCC2)cc1` (stereo unspecified) it was -20%.
On the same count and under the same terms, as for `O=C(CC[C@H]1O[C@@H](n2ccc(=O)[nH]c2=O)[C@H](O)[C@@H]1O)N[C@H](Cc1ccccc1)C(=O)NCCCN1CCCC1=O`, the figure is 3.41%; as for `COC(=O)C1=C(C)N=C2SC(C)C(=O)N2C1/C=C/c1ccccc1` (stereo unspecified), -1.89%.
Take `CC(NC(=O)CCc1cn(Cc2ccccc2Cl)c2ccccc12)c1ccccc1` (stereo unspecified): the Potency is 20.6 µM (active).
As to `Cc1cc2nn(-c3ccc(Cl)cc3)nc2cc1NC(=O)C(C)C`, the “activity change, negative = growth inhibition” value is -6.45%.
With `CCN(CC)S(=O)(=O)c1ccc2c(c1)nc(CN(C)C(=O)Nc1ccc(Cl)cc1)n2C`, the Potency was 18.4 µM (active).
For `N#CC1(C#N)C(C(=O)C23CC4CC(CC(C4)C2)C3)C12CCOCC2` (stereo unspecified), the “activity change, negative = growth inhibition” value is -6.84%.
As for `COc1ccc(-c2nnc(SCC(=O)Nc3cccnc3Cl)n2C)cc1`, the “activity change, negative = growth inhibition” value was -0.741%.
Consider `Cc1onc(-c2ccccc2)c1C(=O)N1CCN(S(=O)(=O)c2ccccc2C(F)(F)F)CC1`, for which the “activity change, negative = growth inhibition” value was -3.88%.
For `CN1CCN(c2ccc([N+](=O)[O-])c(Sc3nc4ccccc4[nH]3)c2)CC1`, the “activity change, negative = growth inhibition” value is -29.7%.
With `O=C(Nc1cccc2cccnc12)c1cccc(Cl)c1`, the “activity change, negative = growth inhibition” value was -16.5%.
As to `COc1ccc(Br)c2c1C(=O)CC2`, the “activity change, negative = growth inhibition” value was 5.78%.
The same measure, in the same setting: in the case of `CC1CCN(C(NC(=O)c2ccco2)C(=O)c2ccccc2)CC1` (stereo unspecified) it was -18.3%.
On the same count and under the same terms, in the case of `COc1ccccc1C(=O)N(C1=NC(C)CS1)c1ccc(Cl)cc1` (stereo unspecified) it was -28.9%; in that of `COc1ccc(NS(=O)(=O)c2ccc(N3CCOCC3)c(NC(=O)/C=C/C(=O)O)c2)cc1`, -24.2%.
Same read-out and setting: in the case of `COc1cccc(C(O)c2nc3ccccc3n2C)c1` (stereo unspecified) it was -2.32%; in that of `CCOc1cc(/C=C2\C(=N)N3N=C(C)SC3=NC2=O)ccc1OCCOc1ccccc1`, 12.4%.
Turning to `CCOc1ncccc1C(=O)OCC(=O)c1c[nH]c2ccccc12`, the “activity change, negative = growth inhibition” value was -25.7%.
Turning to `Nc1ncnc2c1ncn2[C@@H]1O[C@H](C(=O)N2CCCN(Cc3ccccc3F)CC2)[C@@H](O)[C@H]1O`, the “activity change, negative = growth inhibition” value was -1.31%.
Same read-out and setting: in the case of `CC(=O)c1ccccc1NC(=O)COC(=O)C1COc2ccccc2O1` (stereo unspecified) it was 0.997%.
`COCCNC(=O)C1CCCN(Cc2ccccc2Cl)CC1` (stereo unspecified): the “activity change, negative = growth inhibition” value was -11%.
